Measurements published in PubChem BioAssay (Tox21).
Calls of active or inactive are those of the source. Entries that show only a call come without a potency. Unless noted, calls follow the shape of the dose curve; as a rule, active = well fitted curve in the direction sought with a large enough effect in the repeat runs; inconclusive = weak or mixed curves; inactive = no such curve, though single readings can be large; an effect the other way counts as inactive or inconclusive. Starred links: 1 amine or outer side, 2 acyl side, 3 side chain; linkers in the order of their positions; H or OH if unused. Positions of bridges follow the written chain, without caps; N, C: chain ends. Non-standard residues stand in square brackets, D forms with d. Residues, ends and D or L forms follow the SMILES beside them. *: point of attachment. X5 = NC1=N[C@@H]([C@H](N[*:1])C(=O)[*:2])C[C@H](O)N1; ΔAla(Z-3-ureido) = NC(=O)N/C=C(\N)C(=O)O; β3hOrn = NCCC[C@H](N)CC(=O)*; Dap = NC[C@H](N)C(=O)O

How the values were obtained:
[1] = qHTS assay to identify small molecule antagonists of the glucocorticoid receptor (GR) signaling pathway - cell viability counter screen (AID 720693); also: nearly all actives have a fitted effect of over 55% in size
[2] = qHTS assay for identifying genotoxic compounds that show differential cytotoxicity against isogenic chicken DT40 cell lines with known DNA damage response pathways - wild type cell line (AID 743012); also: nearly all actives have a fitted effect of over 60% in size; also: potency is read from the fitted curve at half-maximal effect
How it was run: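 Endpoint: CellTiter-Glo luminescence, 30 min RT. Cells: wild type DT40, 300/well. Exposure: compounds in DMSO, 40 h, 37 C/5% CO2, after ~0.5 h pre-incubation.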

[3] = qHTS assay for identifying genotoxic compounds that show differential cytotoxicity against isogenic chicken DT40 cell lines with known DNA damage response pathways - Rev3 mutant cell line (AID 743014); also: nearly all actives have a fitted effect of over 55% in size; also: potency is read from the fitted curve at half-maximal effect
[4] = qHTS assay for identifying genotoxic compounds that show differential cytotoxicity against isogenic chicken DT40 cell lines with known DNA damage response pathways - Rad54/Ku70 mutant cell line (AID 743015); also: nearly all actives have a fitted effect of over 60% in size; also: potency is read from the fitted curve at half-maximal effect
[5] = qHTS assay to identify small molecule antagonists of the androgen receptor (AR) signaling pathway - cell viability counter screen (AID 743033; also: nearly all actives have a fitted effect of over 45% in size)
[6] = qHTS assay to identify small molecule antagonists of the androgen receptor (AR) signaling pathway using the MDA cell line - cell viability counter screen (AID 743041; also: nearly all actives have a fitted effect of over 45% in size)
How it was run: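 Viability read by CellTiter-Fluor fluorescence in the same wells as the antagonist screen, added after 15.5 h of a 16 h, 37C exposure. Human breast carcinoma MDA-kb2 AR-luc cells, compounds co-dosed with agonist R1881.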

[7] = qHTS assay to identify small molecule antagonists of the thyroid receptor (TR) signaling pathway - cell viability counter screen (AID 743064); also: nearly all actives have a fitted effect of over 50% in size; also: potency is read from the fitted curve at half-maximal effect
How it was run: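 Plate GH3.TRE-Luc cells; incubate 4 h at 37 °C; add compound, then T3 to 1 nM final; incubate 23.5 h; add CellTiter-Fluor; incubate 30 min at 37 °C, 5% CO2; read fluorescence.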

[8] = qHTS assay to identify small molecule antagonists of the thyroid receptor (TR) signaling pathway (AID 743065); also: nearly all actives have a fitted effect of over 55% in size; also: potency is read from the fitted curve at half-maximal effect
How it was run: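 Antagonism measured as loss of luciferase signal in GH3 cells stably carrying a TRE-luciferase reporter, co-treated with compound and T3 (1 nM final) for 23.5 h at 37 C. Viability was read in the same well by CellTiter-Fluor.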

[9] = test system: thyroid hormone receptor (rat, GH3 cells); assay: qHTS assay to identify small molecule agonists of the thyroid receptor (TR) signaling pathway (AID 743066; calls by dose curve)
[10] = target: Estrogen receptor (Homo sapiens) (UniProt P03372); assay: qHTS assay to identify small molecule antagonists of the estrogen receptor alpha (ER-alpha) signaling pathway (AID 743069; active = well fitted curve in the direction sought with a large enough effect in the signal ratio in the repeat runs, not every such curve was filed as active; inconclusive = weak or mixed curves, or effect the other way; inactive = no such curve, though single readings can be large or run the other way; the % refers to the signal ratio)
How it was run: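 Antagonist mode: compounds in DMSO were co-added with 17beta-estradiol to ER-alpha-bla HEK293 cells (2% charcoal-stripped serum) and left 18 h at 37C. Reporter inhibition was measured as FRET fluorescence after 2 h LiveBLAzer substrate at room temperature.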

[11] = target: Estrogen receptor (Homo sapiens) (UniProt P03372); assay: qHTS assay to identify small molecule agonists of the estrogen receptor alpha (ER-alpha) signaling pathway (AID 743075; calls by dose curve;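 also: HEK293 GripTite cells with ER-alpha and UAS-driven beta-lactamase reporter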; also: potency is read from the fitted curve at half-maximal effect)
[12] = target: Estrogen receptor (Homo sapiens) (UniProt P03372); assay: qHTS assay to identify small molecule agonists of the estrogen receptor alpha (ER-alpha) signaling pathway using the BG1 cell line (AID 743079); conditions: BG1Luc4E2 cells, ERE-luciferase agonist, 22 h; activation: at 70.3 µM (top of the series); also: nearly all actives have a fitted effect of over 20% in size; also: potency is read from the fitted curve at half-maximal effect
[13] = qHTS assay to identify small molecule antagonists of the estrogen receptor alpha (ER-alpha) signaling pathway using the BG1 cell line (AID 743080; calls by dose curve;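 also: BG1 cells stimulated with 17beta-estradiol alongside compound; nearly all actives have a fitted effect of over 25% in size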)
How it was run: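 Luminescence from a 4×ERE-luciferase reporter in BG1-Luc-4E2 cells served as read-out. Cells, pre-cultured 5 days in stripped-serum phenol-red-free medium, were exposed to compound with 17beta-estradiol co-stimulation for 21.5 h at 37 C.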

[14] = qHTS assay to identify small molecule antagonists of the estrogen receptor alpha (ER-alpha) signaling pathway using the BG1 cell line - cell viability counter screen (AID 743081);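 also: compound given together with 17beta-estradiol as the ER stimulus; nearly all actives have a fitted effect of over 45% in size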
Aromatase (Homo sapiens) = Aromatase (Homo sapiens) (UniProt P11511); assay: qHTS assay to identify aromatase inhibitors (AID 743083); also: nearly all actives have a fitted effect of over 55% in size
[15] = qHTS assay to identify small molecule antagonists of the estrogen receptor alpha (ER-alpha) signaling pathway - cell viability counter screen (AID 743074; calls by dose curve;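 also: HEK293 cells carrying ER-alpha-UAS-bla reporter stimulated with 17beta-estradiol; nearly all actives have a fitted effect of over 45% in size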)

Estrogen receptor (Homo sapiens), sequence (P03372 whole entry, looked up): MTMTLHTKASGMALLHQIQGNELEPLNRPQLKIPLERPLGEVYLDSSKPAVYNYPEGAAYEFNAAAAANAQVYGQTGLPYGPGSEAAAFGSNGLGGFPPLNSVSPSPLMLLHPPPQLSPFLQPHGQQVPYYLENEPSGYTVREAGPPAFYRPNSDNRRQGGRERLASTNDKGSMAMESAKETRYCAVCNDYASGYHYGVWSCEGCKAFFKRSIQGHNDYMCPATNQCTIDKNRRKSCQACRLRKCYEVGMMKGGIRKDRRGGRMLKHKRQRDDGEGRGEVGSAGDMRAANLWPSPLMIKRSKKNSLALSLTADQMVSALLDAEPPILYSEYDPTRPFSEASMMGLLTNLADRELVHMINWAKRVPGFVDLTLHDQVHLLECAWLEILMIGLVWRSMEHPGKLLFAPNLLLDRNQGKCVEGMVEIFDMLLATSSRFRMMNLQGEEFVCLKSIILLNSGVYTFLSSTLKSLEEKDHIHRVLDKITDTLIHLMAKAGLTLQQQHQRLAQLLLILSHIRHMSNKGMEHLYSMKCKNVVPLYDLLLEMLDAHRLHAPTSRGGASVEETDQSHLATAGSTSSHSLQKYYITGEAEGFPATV
Aromatase (Homo sapiens), sequence (P11511 whole entry, looked up): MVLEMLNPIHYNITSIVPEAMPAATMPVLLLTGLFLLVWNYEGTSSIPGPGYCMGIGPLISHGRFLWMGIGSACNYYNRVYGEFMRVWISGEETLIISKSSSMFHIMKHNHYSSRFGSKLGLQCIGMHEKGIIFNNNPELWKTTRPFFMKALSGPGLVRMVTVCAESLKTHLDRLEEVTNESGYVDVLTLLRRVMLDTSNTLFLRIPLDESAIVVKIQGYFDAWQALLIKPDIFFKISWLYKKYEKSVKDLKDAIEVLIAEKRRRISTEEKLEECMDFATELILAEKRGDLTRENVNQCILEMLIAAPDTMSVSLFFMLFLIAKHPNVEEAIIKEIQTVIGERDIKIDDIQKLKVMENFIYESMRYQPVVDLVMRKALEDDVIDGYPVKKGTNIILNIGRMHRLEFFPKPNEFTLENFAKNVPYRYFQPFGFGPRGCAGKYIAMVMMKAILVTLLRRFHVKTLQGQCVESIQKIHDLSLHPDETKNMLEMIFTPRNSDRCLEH

SMILES	Potency [1]	Potency [2]	Potency [3]	Potency [4]	Potency [5]	Potency [6]	Potency [7]	Potency [8]	Potency [9]	Potency [10]	Potency [11]	Potency [12]	Potency [13]	Potency [14]	Potency (Aromatase (Homo sapiens))	Potency [15]
Cc1onc(-c2ccccc2)c1C(=O)N[C@@H]1C(=O)N2[C@@H]1SC(C)(C)[C@@H]2C(=O)O	inactive	inactive	inactive	inactive	inactive	inactive	inactive	inactive	inactive	inactive	inactive	inactive	inactive	inactive	inactive	
CC(=O)Oc1c(C)cc(OCC(O)CNC(C)C)c(C)c1C (centres undefined)	inactive	inactive	inactive	inactive	inactive	inactive	inactive	inactive	inactive		10.7 µM [inconclusive] (active)	3.76 µM (active)	inactive	inactive	inactive	inactive
CN1CCN(C(c2ccccc2)c2ccc(Cl)cc2)CC1 (centres undefined)	inactive	9.02 µM (active)	10.1 µM (active)	11.4 µM (active)	inactive	inactive	5.69 µM (active)	10.1 µM (active)	inactive		inactive	inactive	inactive	inactive	inactive	inactive
N[C@H](CC(=O)O)C(=O)O	inactive	inactive	inactive	inactive	inactive	inactive	inactive	inactive	inactive		inactive	inactive	inactive	inactive	inactive	inactive
CC(=O)OC[C@H]1O[C@@H](O[C@H]2[C@H](O)[C@@H](OC(=O)c3ccccc3C(=O)O)[C@H](O)O[C@@H]2COC(C)=O)[C@H](O)[C@@H](OC(=O)c2ccccc2C(=O)O)[C@@H]1O	inactive	inactive	inactive	inactive	inactive	inactive	inactive	inactive	inactive	inactive	inactive	inactive	inactive	inactive	inactive	
Cc1c(N)nc(C(CC(N)=O)NCC(N)C(N)=O)nc1C(=O)NC(C(=O)NC(C)C(O)C(C)C(=O)NC(C(=O)NCCc1nc(-c2nc(C(=O)NCCCN[C@@H](C)c3ccccc3)cs2)cs1)C(C)O)C(O[C@@H]1O[C@@H](CO)[C@@H](O)[C@H](O)[C@@H]1O[C@H]1O[C@H](CO)[C@@H](O)[C@H](OC(N)=O)[C@@H]1O)c1cnc[nH]1 (some centres undefined)	inactive	1.19 µM (active)	0.944 µM (active)	0.0531 µM (active)	inactive	inactive	1.68 µM (active)	3.76 µM (active)	inactive					inactive		inactive
c1ccc2c(CCC3CCNCC3)c[nH]c2c1	inactive	13.3 µM (active)	29.8 µM (active)	26.6 µM (active)	inactive	inactive	18.8 µM (active)	21.1 µM (active)	inactive	inactive	inactive	inactive	inactive	inactive	inactive	
COc1ccc(CNCC(O)COc2ccc3[nH]c(=O)ccc3c2)cc1OC (centres undefined)	inactive	inactive	inactive	inactive	inactive	inactive	inactive	inactive	inactive					inactive	inactive	inactive
Nc1ncnc(Nc2ccc(Cl)cc2)n1	inactive	inactive	inactive	inactive	inactive	inactive	inactive	inactive	inactive	inactive	inactive	23.7 µM (active)			inactive	inactive
NCCC[C@H](N)CC(=O)N[C@H]1CNC(=O)[C@H]([C@H]2C[C@H](O)NC(N)=N2)NC(=O)/C(=C/NC(N)=O)NC(=O)[C@H](CO)NC(=O)[C@H](CO)NC1=O (β3hOrn-[Dap]SS[ΔAla(Z-3-ureido)][X5]; lactam 1-C)	inactive	inactive	inactive	inactive	inactive	inactive	inactive	inactive	inactive					inactive	inactive	inactive
CCCCC[C@H](O)/C=C/[C@@H]1[C@H]2C/C(=C/CCCC(=O)O)O[C@H]2C[C@H]1O	inactive	inactive	inactive	inactive	inactive	inactive	inactive	inactive	inactive			inactive			inactive	inactive
CCN1C(=O)NC(c2ccccc2)C1=O (centres undefined)	inactive	inactive	inactive	inactive	inactive	inactive	inactive	inactive	inactive		inactive	inactive	inactive	inactive	inactive	inactive
COc1ccc(C(=O)CCC(=O)O)c2ccccc12	inactive	inactive	inactive	inactive	inactive	inactive	inactive	inactive	inactive		inactive	inactive	inactive	inactive	inactive	inactive
O=[n+]1ccn([O-])c2ccccc21	inactive	inactive	inactive	inactive	inactive	inactive	inactive	inactive	inactive					inactive		inactive
Cc1ccc(S(=O)(=O)NC(=O)N[C@@H](C)Cc2ccccc2)cc1	inactive	inactive	inactive	inactive	inactive	inactive	inactive	inactive	inactive					inactive	inactive	inactive
